# Assay results published in the supplement of paper PMC10681739.
# Molecular target: T1, ETS1 (UniProt P14921)
# T1 sequence: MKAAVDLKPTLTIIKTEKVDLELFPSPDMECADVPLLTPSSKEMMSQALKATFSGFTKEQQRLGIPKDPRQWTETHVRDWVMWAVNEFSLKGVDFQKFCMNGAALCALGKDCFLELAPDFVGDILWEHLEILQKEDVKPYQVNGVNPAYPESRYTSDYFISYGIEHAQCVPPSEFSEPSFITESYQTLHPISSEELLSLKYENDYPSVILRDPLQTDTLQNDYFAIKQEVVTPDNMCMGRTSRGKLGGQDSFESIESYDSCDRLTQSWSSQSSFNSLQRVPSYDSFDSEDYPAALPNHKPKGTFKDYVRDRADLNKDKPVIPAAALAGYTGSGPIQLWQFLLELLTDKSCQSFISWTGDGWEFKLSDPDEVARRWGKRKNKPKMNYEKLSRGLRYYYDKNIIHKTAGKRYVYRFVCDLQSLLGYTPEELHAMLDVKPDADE
# Experiment: ETS1 binding intensity (PBM fluorescence) in presence of RUNX1, normalised to ETS1-only experiment (arbitrary fluorescence units); higher = stronger binding
# Details: ETS1 concentration 1 nM; RUNX1 concentration 25 nM
# 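Throughout, for RUNX1 binding intensity (PBM fluorescence) in presence of ETS1, normalised to RUNX1-only experiment: Full-length recombinant human ETS1 or RUNX1 bound to double-stranded 36-bp genomic probes on microarrays, detected by protein-specific primary antibody and Alexa488 secondary, spot fluorescence as median of four replicate spots.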
row,Sequence,ETS1 binding intensity
1,ATCACTTGTTTCCGCCAGCAAACCACAGGTCCCCAG,811
2,GAAGCGCTGGGCGGAAGTGGCTGTGGCTTTGCCCTT,14300
3,TCTAGTTCTGGTTTCCGGACCGCATTCGGAACTAGA,1390
4,AAAGTAGGTCCGGTCCGCGGGTGCGGTCGGGCATGC,545
5,GGGAACTGGGGAAGGGGATGTGGTAACCAGAACCAC,2600
6,CCAAGCACTTCCTGCTGTTAGCTTTGTGGGCTGAGT,1020
7,TTACAGGGGCCGGAAGTGGCCTGCGGGCGGAGAAGT,30900
8,TACTTCTTCCTGGCAGAGACCGGGAGTGCGGTCCGC,588
9,CACCTCCTACTTCCCCCCGCTGATAACCACCAACCC,1790
10,TCTTTAAAACCCGGAAGTTCCTGTGGTTCATACGCT,16500
11,TTGTCAGATGGCGAAGGAAACCGCGAAATTCGCCAT,1270
12,CCGCCACCGGAAGCGCCCTCCTAATCCCCGCAGCGC,6170
13,GCTTCTGAGGAAGTGCGTTCTGTGGGTAGGTGGAGT,1000
14,GGGGCCTCTGCTACTTCCTAGACCGCAAAATGGAGA,1570
15,TTCATTTCTACCTTCCTGTGGTCTTTTTGCCTCCGA,470
16,CTGTCTGCTTCCCGTGGCCAGCCCTGACCGCGGCCC,621
17,AAATGTGGCCGGATGCTCTGTGGGCGGGCGGCAGCT,3770
18,TTCTTCACTTCCTTCTCTCCGTGGTTTCGCCATTAG,436
19,GCATTGTGCTTCCGCTCGGGGAAAGACCGCTTACGG,911
20,CCCTTCGCTTCCGCTCCGCGTTCCCACAATGCAGTG,1090

row,Sequence,ETS1 binding intensity
1,CCGCGCACCCGGAACTACCTCCCGACCCGCATCCCC,592
2,GAGGCGTTTCCGCCTCCTTTTCGCGGTTGCCTTCTC,761
3,GCTCAAGTACCGGAAAGGCCCGCAGAAAGAAGGGCA,1270
4,CGACCGGAACCACTCTGAGGCGCTGCCGCAGACACC,583
5,GCGGGAAAAGGGAAGTTTGCGGGAGGTCAAATCCAC,550
6,GAGGACTTCCGGGTGCGTGTGATATCTGCGGGCCCG,793
7,GTGTGCGTGAGAAGAGGAAGTGGTTAGGAAGACACA,12200
8,GTGCAGGGCCCGGAAGCTCAGTGTGGTTAAAGACAT,5260
9,GGTCCGGATGTATAAAGCGCGGCCCCCTGCGGGGAG,1020
10,TACAACTTGCAACGGAAACCACTTCAGGTTCATTAC,1280
11,CAGAAACATCCCTCCTGCCGCCGCTTTGTGGTACCA,526
12,ACCGCCGGAAGTTTCTGCCGCGGCTTTGCGGGGACG,9610
13,CCGCCGACACACTTCCGGCGGCCACCACAGGGTATT,3660
14,AAAACAACTCCAGGATGTGGTTTTACTCAGAATGTA,7410
15,AGAGTCTTTTTTCCTGAGCGTTTGCGGTTTTGACTT,1690
16,TCGCTTCCGGTGTCGGTTACAGACTGTGGTTGCCAT,6190
17,GGGTGCAGACGGGAAGTTGCGGCTGCCAGCGAAGCT,2530
18,TGGGGAGGCAGGAAACGGGCCTTGTGGTTGGGGGGT,16900
19,CAGGTTGTTGAGGATGTGGAGAAACCGCAACCTCGT,7360
20,CTAAGCAGAGGCCGGAAGCGGTGGTTTTTAGCGGCT,20400

# Molecular target: RUNX1 (UniProt Q01196)
# Experiment: RUNX1 binding intensity (PBM fluorescence) in presence of ETS1, normalised to RUNX1-only experiment (arbitrary fluorescence units); higher = stronger binding
# Details: RUNX1 concentration 2 nM; ETS1 concentration 25 nM
# Procedure: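 Cooperative gcPBM on 36-bp genomic probes with neighbouring ETS1 and RUNX1 sites. Recombinant human RUNX1 (2 nM) was incubated alone or with ETS1 (25 nM) and detected with anti-RUNX1 antibody plus Alexa488 secondary. Values are medians over 4 replicate spots; the RUNX1+ETS1 data were normalised to the RUNX1-only data. The probes sit in constant array flanks that are not printed.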
# RUNX1, sequence (Q01196 whole entry): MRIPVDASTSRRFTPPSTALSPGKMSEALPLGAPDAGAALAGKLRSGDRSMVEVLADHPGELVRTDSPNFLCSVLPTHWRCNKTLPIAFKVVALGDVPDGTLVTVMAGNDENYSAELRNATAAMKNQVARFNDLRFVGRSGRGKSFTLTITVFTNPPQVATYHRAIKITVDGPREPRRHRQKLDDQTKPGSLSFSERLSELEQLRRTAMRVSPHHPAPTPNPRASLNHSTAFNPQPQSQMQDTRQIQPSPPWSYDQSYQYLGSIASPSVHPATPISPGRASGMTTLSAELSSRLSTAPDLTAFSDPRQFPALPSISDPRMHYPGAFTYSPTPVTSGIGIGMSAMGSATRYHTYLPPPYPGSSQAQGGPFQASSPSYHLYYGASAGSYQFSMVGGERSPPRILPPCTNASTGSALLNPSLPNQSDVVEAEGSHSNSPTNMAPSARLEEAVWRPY
row,Sequence,RUNX1 binding intensity
1,ATCACTTGTTTCCGCCAGCAAACCACAGGTCCCCAG,3750
2,GAAGCGCTGGGCGGAAGTGGCTGTGGCTTTGCCCTT,1620
3,TCTAGTTCTGGTTTCCGGACCGCATTCGGAACTAGA,1350
4,AAAGTAGGTCCGGTCCGCGGGTGCGGTCGGGCATGC,878
5,GGGAACTGGGGAAGGGGATGTGGTAACCAGAACCAC,1050
6,CCAAGCACTTCCTGCTGTTAGCTTTGTGGGCTGAGT,1600
7,TTACAGGGGCCGGAAGTGGCCTGCGGGCGGAGAAGT,2020
8,TACTTCTTCCTGGCAGAGACCGGGAGTGCGGTCCGC,920
9,CACCTCCTACTTCCCCCCGCTGATAACCACCAACCC,2830
10,TCTTTAAAACCCGGAAGTTCCTGTGGTTCATACGCT,1940
11,TTGTCAGATGGCGAAGGAAACCGCGAAATTCGCCAT,1050
12,CCGCCACCGGAAGCGCCCTCCTAATCCCCGCAGCGC,1920
13,GCTTCTGAGGAAGTGCGTTCTGTGGGTAGGTGGAGT,918
14,GGGGCCTCTGCTACTTCCTAGACCGCAAAATGGAGA,6150
15,TTCATTTCTACCTTCCTGTGGTCTTTTTGCCTCCGA,2320
16,CTGTCTGCTTCCCGTGGCCAGCCCTGACCGCGGCCC,1430
17,AAATGTGGCCGGATGCTCTGTGGGCGGGCGGCAGCT,1300
18,TTCTTCACTTCCTTCTCTCCGTGGTTTCGCCATTAG,3130
19,GCATTGTGCTTCCGCTCGGGGAAAGACCGCTTACGG,1590
20,CCCTTCGCTTCCGCTCCGCGTTCCCACAATGCAGTG,3700

row,Sequence,RUNX1 binding intensity
1,CCGCGCACCCGGAACTACCTCCCGACCCGCATCCCC,1440
2,GAGGCGTTTCCGCCTCCTTTTCGCGGTTGCCTTCTC,2790
3,GCTCAAGTACCGGAAAGGCCCGCAGAAAGAAGGGCA,1060
4,CGACCGGAACCACTCTGAGGCGCTGCCGCAGACACC,1010
5,GCGGGAAAAGGGAAGTTTGCGGGAGGTCAAATCCAC,968
6,GAGGACTTCCGGGTGCGTGTGATATCTGCGGGCCCG,2110
7,GTGTGCGTGAGAAGAGGAAGTGGTTAGGAAGACACA,1900
8,GTGCAGGGCCCGGAAGCTCAGTGTGGTTAAAGACAT,1540
9,GGTCCGGATGTATAAAGCGCGGCCCCCTGCGGGGAG,997
10,TACAACTTGCAACGGAAACCACTTCAGGTTCATTAC,866
11,CAGAAACATCCCTCCTGCCGCCGCTTTGTGGTACCA,925
12,ACCGCCGGAAGTTTCTGCCGCGGCTTTGCGGGGACG,1760
13,CCGCCGACACACTTCCGGCGGCCACCACAGGGTATT,1910
14,AAAACAACTCCAGGATGTGGTTTTACTCAGAATGTA,2710
15,AGAGTCTTTTTTCCTGAGCGTTTGCGGTTTTGACTT,19500
16,TCGCTTCCGGTGTCGGTTACAGACTGTGGTTGCCAT,3330
17,GGGTGCAGACGGGAAGTTGCGGCTGCCAGCGAAGCT,1270
18,TGGGGAGGCAGGAAACGGGCCTTGTGGTTGGGGGGT,1020
19,CAGGTTGTTGAGGATGTGGAGAAACCGCAACCTCGT,6690
20,CTAAGCAGAGGCCGGAAGCGGTGGTTTTTAGCGGCT,2090
